Experimental data: PubChem BioAssay AID1272365 (Small Molecule Screening Facility, UW Madison, 2020)
Where “and” joins values, the source holds several entries; their conditions need not be identical. Equal values may be shown once. The whole screen tested about 430,000 compounds, of which about 2,600 (0.6%) were called active. No stated cut-off is given here; in the data, active means inhibition mostly above about 37% (no sharp cut-off); inactive means mostly below about 20%. The sample as a whole holds a higher share of actives than the screen did.

The molecules below were run on PriA–SSB C-terminal tail interaction (Klebsiella pneumoniae) (assay: inhibitors of Klebsiella pneumoniae PriA binding to SSB C-terminal tail, primary screen, biochemical, AlphaScreen (AID 1272365;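 further: plate controls were negative control peptide for no effect and reference peptide for full effect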)). Details: AlphaScreen SSBct-PriA binding, biotinylated peptide; at 33 µM, stronger effect = higher value.

Row | SMILES | inhibition
1 | COc1cccc(NC(=O)c2nn(-c3ccc(OC)cc3OC)c(=O)c3ccccc23)c1 | -7.71% (inactive)
2 | COc1ccc(OCC(O)CNc2ccc(C)cc2)cc1 (stereo not drawn) | 36% (active)
3 | CC(=O)NC(Cc1ccccc1)C(=O)NC1CCN(c2ncccc2[N+](=O)[O-])CC1 (stereo not drawn) | -3.58% (inactive)
4 | CCOC(=O)CSc1nc2cc(OC)c(OC)cc2c2nc(CCn3nc(C)cc3C)nn12 | 3% (inactive)
5 | CSc1ccc(NC(=O)c2ccccc2F)nn1 | 2% (inactive)
6 | Cn1c(Nc2ccccc2)cc(=O)n(C)c1=O | 43.6% (active)
7 | O=C(c1ccc(-c2cccs2)cc1)N1CC(Oc2nccs2)C1 | -9% (inactive)
8 | Cc1cc(NC(=O)CSc2nnc(CNC(=O)c3cccs3)o2)no1 | -5% (inactive)
9 | OC(COc1ccc2c(c1)CCC2)CN1CCN(c2cccc(Cl)c2)CC1 (stereo not drawn) | -11% (inactive)
10 | O=C(CSc1cccc2cccnc12)Nc1ccc(Br)cc1 | 27.6% (inactive)
11 | COc1ccc2oc(-c3csc(NC(=O)c4ccc(N5C(=O)CCC5=O)cc4)n3)cc2c1 | 6% (inactive)
12 | O=C(c1ccc(=O)[nH]n1)N1CCCC(Cc2nc(-c3ccsc3)no2)C1 (stereo not drawn) | -8% (inactive)
13 | CCn1cc(NC(=O)N2CCCc3ccccc32)c2ccccc21 | 2% (inactive)
14 | Cc1c(N)nc(-c2ccccn2)nc1Cl | 47.3% (inactive)
15 | CC(=O)c1c(C)n(-c2ccc(N(C)C)cc2)c2ccc(OCC(N)=O)cc12 | -18.2% (inactive)
16 | CCc1ccc(S(=O)(=O)NN=Cc2ccc3c(c2)OCO3)cc1 | -15.4% (inactive)
17 | CCN(CC)c1ccc(C=NNS(=O)(=O)c2cccc([N+](=O)[O-])c2)cc1 | 46.5% (active)
18 | CCc1ccc(Nc2ccc([N+](=O)[O-])c3nonc23)cc1 | 79.3% (active)
19 | Cc1ccc2c(c1)C1CN(C)CCC1N2C(=O)c1ccccc1NS(=O)(=O)c1ccc(F)cc1C (stereo not drawn) | -3.86% (inactive)
20 | OC(COCc1ccco1)CN1CCN(c2ccccc2)CC1 (stereo not drawn) | -2.32% (inactive)
21 | Cc1cc(SCC(=O)Nc2ccc(OC(F)F)cc2)nc2ccccc12 | -2% (inactive) and -21% (inactive)
22 | O=C(Cc1csc(Nc2ccc(OC(F)(F)F)cc2)n1)NCc1ccco1 | -4% (inactive)
23 | CN(C)S(=O)(=O)c1ccc(C(=O)NCc2nnc(SCc3c(F)cccc3Cl)o2)cc1 | 6% (inactive) and -7% (inactive)
24 | CC(C)(C)NC(=O)COC(=O)c1cc(Cl)ccc1[N+](=O)[O-] | 6.97% (inactive)

Row | SMILES | inhibition
25 | COc1ccc(C(=O)Nc2ccc(S(C)(=O)=O)cc2)cc1 | -8% (inactive)
26 | CC(=O)Nc1nnc(Cc2ccc(F)cc2)o1 | 1% (inactive)
27 | CCOCC(=O)NCc1ccc2c(c1)cc(C)n2C | 0.95% (inactive)
28 | CCOC(=O)c1ccc(NC(=O)CSc2nnc(-c3cccs3)n2-n2cccc2)cc1 | 0% (inactive)
29 | COc1ccc(CCC(=O)NCCCn2nc(-c3ccccc3)ccc2=O)cc1 | 2% (inactive)
30 | CCc1cc(=O)[nH]c2nnc(SCC#N)n12 | -14% (inactive)
31 | COc1cc(NC(=O)CSc2nccn3nc(-c4ccc(Cl)cc4)cc23)cc(OC)c1 | 3% (inactive)
32 | O=C([C@@H]1CC=CCC1)N1CCN(c2ccc(-n3cncn3)nn2)CC1 | -9% (inactive)
33 | CC(C)Sc1nc(N2CCCC2)c2cnn(CCNC(=O)c3cccs3)c2n1 | -8% (inactive)
34 | O=C(c1cc(-c2cccs2)on1)N1CCC[C@H](Cc2nc(-c3ccsc3)no2)C1 | 3% (inactive)
35 | CCc1ccc(S(=O)(=O)N2CCOC(c3ccccc3)C2)s1 (stereo not drawn) | -11% (inactive)
36 | CCCN1CCCc2cc(CCNC(=O)Cc3ccc(OC)cc3)ccc21 | 57.9% (inactive)
37 | CCSc1ccccc1C(=O)N1CCN(c2ccc(-c3ccccn3)nn2)CC1 | 161% (active)
38 | Cc1ccccc1NC(=O)CSc1ccc2nnc(-c3ccccn3)n2n1 | -4.51% (inactive)
39 | Cc1cccc(N=C2NN=C(c3c[nH]c4ccccc34)CS2)c1 | 48.7% (active)
40 | Cc1ccc(Nc2ccc(NCCN)nn2)nc1 | 89% (active)
41 | CC1CCN(c2nc(-c3ccccn3)nc3ccccc23)CC1 | 102% (active)
42 | COc1ccc(CC2(C)OC(c3ccc(C(C)(C)C)cc3)=NN2C(C)=O)cc1 (stereo not drawn) | 62.5% (active)
43 | O=C(Cc1ccc(F)cc1)NCCn1nc(C(F)(F)F)c2c1CCCC2 | 10% (inactive)
44 | Cc1cc(C(=O)OCC(=O)NCc2ccco2)c(C)n1-c1ccccc1 | -5.93% (inactive)
45 | COc1ccc(-c2nc3n(c2Br)CCC3)cc1 | 18.6% (inactive)
46 | CCOC(=O)c1ccc(NC(=O)c2cc(=O)[nH]cn2)cc1 | -18% (inactive)
47 | Cc1ccc(C=NNC(=O)c2cccc(S(=O)(=O)Nc3cccc(Cl)c3)c2)o1 | -6.77% (inactive)
48 | O=c1[nH]c(=S)[nH]c2sc3c(c12)CCC3 | 18% (inactive)

Row | SMILES | inhibition
49 | O=C(NN=Cc1cccc2ccccc12)c1cccnc1 | -10.5% (inactive)
50 | Cc1noc(CNC(=O)NCc2cccs2)n1 | -6% (inactive)
51 | O=C(Oc1cccc(Oc2ccccc2)c1)N1CCCCC1 | -33% (inactive)
52 | CC(=O)c1sc(NC(=O)COc2ccc(Cl)cc2)nc1C | -10% (inactive)
53 | Oc1ccc(CN2CCCC2)c2cccnc12 | 106% (active)
54 | COc1cc(NS(=O)(=O)c2ccc(NC(=O)c3cc4c(ccc5ccccc54)oc3=O)cc2)ncn1 | -16% (inactive)
55 | COc1ccccc1C(=O)N1CCN=C1SCc1cccnc1 | -0.73% (inactive)
56 | O=C(c1cc2n(n1)CCCO2)N1CCN(Cc2cccnc2)CC1 | -17% (inactive)
57 | Cc1nc(N2CCCC2)nc(C)c1NC(=O)c1cccc(Cl)c1 | -6% (inactive)
58 | O=C(NCc1cccnc1-c1cccs1)c1ccccn1 | -5% (inactive)
59 | COc1ccc(SCCC(=O)Nc2nc(-c3ccccn3)cs2)cc1 | 81% (active)
60 | Cc1cc(OC2CN(C(=O)C(C)(C)Oc3ccc(Cl)cc3)C2)cc(=O)n1C | -5% (inactive)
61 | Cc1cc([N+](=O)[O-])c(NC2CCCCC2)c([N+](=O)[O-])c1 | 80.5% (active)
62 | COc1ccc(OCC(=O)NN=C(C)CC(=O)Nc2ccc(OC)cc2[N+](=O)[O-])cc1 | -8.04% (inactive)
63 | O=C(NCCCn1ccnc1)c1cc(-c2ccccc2)on1 | 2.55% (inactive)
64 | CCn1ccnc1CN1CCN(C)CC1 | 0% (inactive)
65 | CCCC(=O)OCC(=O)Nc1cc(Cl)ccc1[N+](=O)[O-] | 42.6% (active)
66 | O=C(Nc1nnc(C2CC2)s1)c1ccccn1 | 90.3% (active)
67 | COc1ccc(S(=O)(=O)N2CCOCC2)cc1NC(=O)CSc1ncnc2ccccc12 | -9.78% (inactive)
68 | COc1ccc(OC)c(NC(=O)CSc2nccn2-c2cccc(C(F)(F)F)c2)c1 | 10% (inactive)
69 | COc1cccc(NC(=O)C2C(c3ccccc3)C2(Cl)Cl)c1 (stereo not drawn) | -12.2% (inactive)
70 | CN1CCc2cc(C(CNC(=O)C(=O)Nc3ccccc3F)N(C)C)ccc21 (stereo not drawn) | 14% (inactive)
71 | C(#Cc1ccc2noc(-c3ccccc3)c2c1)c1ccccc1 | -6% (inactive)
72 | COc1cccc(C(=O)N2CC(c3nc(-c4ccccn4)no3)C2)c1 | -10% (inactive)

Row | SMILES | inhibition
73 | CCc1ccc(S(=O)(=O)NCC(O)COc2ccc(OC)cc2)cc1 (stereo not drawn) | -7.77% (inactive)
74 | CCOc1ccc2nc(N(CCN(C)C)C(=O)c3ccc4ccccc4c3)sc2c1 | 14.2% (inactive) and 45% (active)
75 | CCCN(CCC)C(=O)Cn1c(=O)c2ccccc2n2c(=S)sc(-c3cccc(C)c3)c12 | 7% (inactive)
76 | CC(C)NC(=O)c1ccccc1Nc1c([N+](=O)[O-])cc(C(F)(F)F)cc1[N+](=O)[O-] | 56% (active)
77 | O=C(c1ccccn1)N1CC(N2C(=O)CCC2=O)C1 | -11% (inactive)
78 | Cc1cc(NC(=O)C(C)(C)Oc2ccc(Cl)cc2)n(-c2nc3c(c(=O)[nH]2)CCC3)n1 | -1% (inactive)
79 | Cc1nc2nc(COc3ccccc3)[nH]n2c(=O)c1C | -10.1% (inactive)
80 | O=C(c1cccs1)c1ccc(CNS(=O)(=O)CCOc2ccccc2)s1 | -4% (inactive)
81 | CCOc1ccc(-c2ccc(=O)n(CCNC(=O)C3CC3)n2)cc1 | 6% (inactive)
82 | Cc1ccc(-c2csc(NC(=O)[C@H](C(C)C)N3C(=O)c4ccccc4C3=O)n2)cc1 | -1% (inactive)
83 | COc1ccc(CCC(=O)N2CCC(Oc3cc(C)oc(=O)c3)C2)cc1Br (stereo not drawn) | 4% (inactive)
84 | C=CCNC(=S)NN=C(C)c1cc(OC)c(OC)c(OC)c1 | -5.43% (inactive)
85 | COc1cccc(OC)c1C(=O)N1CCN(Cc2cccnc2)CC1 | 49% (active)
86 | Oc1c(CN2CCOCC2)ccc(CN2CCOCC2)c1O | -7.99% (inactive)
87 | CC(=O)Nc1ccc(C(=O)N2CCc3nc4ccc(Cl)cn4c(=O)c3C2)cc1 | -7% (inactive)
88 | COC1(CNC(=O)C2CCN(S(C)(=O)=O)CC2)CCSC1 (stereo not drawn) | -5% (inactive)
89 | O=C(Oc1ccccc1[N+](=O)[O-])N(c1ccccc1)c1ccccc1 | 39% (active)
90 | CC(C)(CC(=O)NCc1ccc(F)cc1)CC1=NS(=O)(=O)c2ccccc2N1 | -14% (inactive)
91 | Cn1ccnc1SCC1CCN(C(=O)c2nc3ccccc3s2)CC1 | 39% (active)
92 | O=C(Nc1nc2c(s1)C(=O)NCCC2)c1ccc2noc(-c3ccccc3)c2c1 | -3% (inactive)
93 | Cc1csc(OCC(=O)Nc2ccc(C)c(C)c2)n1 | -9.32% (inactive)
